Growth inhibition data for twelve compounds are collected here from PubChem BioAssay (NCI).

This is part of a sample that, as a whole, favours compounds with a hit. Of some 79,000 tested, about 15% had one in any assay. Values without a mark were called inactive. Activity calls are given as the source filed them. Rule as the data show it: active = growth inhibition above about 70%; inactive = the rest.

The nature of the assay: NCI Yeast Anticancer Drug Screen. Data for the mlh1 rad18 strain (AID 175). Conditions: S. cerevisiae mlh1 rad18 strain growth inhibition; at 50.0 µM; active compounds read high. The essentials:
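Steps: expose repair-defective yeast to compound; measure growth; express inhibition against vehicle-treated controls.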
For `CCC1CCN(CC)CC1`, the growth inhibition was -4.1%. Consider `Cc1cc(C(=O)O)c(C(=O)O)c(=O)[nH]1`, for which the growth inhibition was -13.9%. The figure for `CC(=O)/C(=C\c1ccc([N+](=O)[O-])o1)C(=O)CCN(C)C` is 84.8% (active). Then `C(=C1/NC(c2ccccc2)=Nc2ccccc21)/c1ccccc1`, with 29.8%. Consider `COc1ccc2ccccc2c1C1NC(=O)c2ccccc2N1` (configuration not stated), for which the growth inhibition is 0.1%. With `NCCNCCCCCCNC(=O)c1cccc2cc3ccccc3nc12`, the growth inhibition is -102%. Then `c1ccc(-c2ccc3ncccc3c2)cc1`, with 2.3%; and `CCOC(=O)Oc1ccc(C(CNC(C)C)OC(=O)OCC)cc1OC(=O)OCC` (configuration not stated), with 32.9%. The figure for `S=C1Cc2c([nH]c3ccccc23)-c2ccccc2N1` is 2.45%. As for `Cc1nc(N)c(N2CCN(S(=O)(=O)N(Cc3ccccc3)Cc3ccccc3)CC2)c(=O)[nH]1`, the growth inhibition is 3.95%. Turning to `CC(Br)C1=CC(c2ccccc2)(c2ccccc2)c2ccccc21` (configuration not stated), the growth inhibition was 96.7% (active). The figure for `COC(=O)c1ccc(N(C)CCC(=O)COC(C)=O)cc1` is 10.3%.
